“And” between values parts separate entries of the source, which are not always exact repeats. Equal values may be shown once. Results filed as inconclusive are left out. Some compounds were tested as several samples or in several runs, with calls that do not always agree. The source made the active and inactive calls. Calls come from the whole dose curve; as a rule, active = well fitted cell-killing curve with a large enough effect in the repeat runs; inconclusive = weak or mixed curves, or effect the other way; inactive = flat fitted curve, though single readings scatter.
assay: qHTS RealTime-Glo MT Cell Viability Assay in HEK293 cells - 16 hour (AID 1224872); conditions: RealTime-Glo luminescence; series mostly up to 76.8 µM; activity change, negative = cytotoxicity: at the top concentration; note: nearly all actives have a fitted effect of over 50% in size; for activity change, negative = cytotoxicity: top concentration of the series differs between compounds
Description: National Center for Advancing Translational Sciences [NCATS]
NIH Chemical Genomics Center [NCGC]
U.S. Environmental Protection Agency [EPA]
National Institutes of Environmental Health Sciences [NIEHS]
National Toxicology Program [NTP]
U.S. Food and Drug Administration [FDA]
Measure of cell viability is critical in the cell-base assay. Analysis of cell viability is necessary for the characterization of cell responses to cytotoxic drugs and environmental stress. A RealTime-Glo MT Cell Viability Assay to monitor cell viability in real time of continues cell culture during 40 hours of compound treatment was used to screen Tox21 10K library compounds in Hek293 cells. The RealTime-Glo MT Cell Viability Assay is a nonlytic, homogeneous, bioluminescent method to measure cell viability in real time using a simple, plate-based method. The assay involves adding NanoLuc luciferase and a cell-permeant prosubstrate to cells in culture. Viable cells reduce the proprietary prosubstrate to generate a substrate for NanoLuc luciferase. This substrate diffuses from cells into the surrounding culture medium, where it is rapidly used by the NanoLuc Enzyme to produce a luminescent signal. The signal correlates with the number of viable cells, making the assay well suited for cytotoxicity studies.
Tox21 Assay Protocol Summary:
The mixture of Hek293 cell suspension and reagents were dispensed at 600cells/6 ul/well in 1536-well tissue culture treated black solid bottom plates using a Multidrop dispenser. After the assay plates were incubated at a 37 C/5% CO2 incubator for 5 hours, 23 nL of compounds dissolved in DMSO, positive and negative controls was transferred to the assay plate by a pintool work station. The plates were incubated at 37 C for 40 hours. The luminescence intensity were measured at 0h, 8h, 16h, 24h, 32h and 40h time points using ViewLux plate reader during compound treatment.
% is set by controls: 0 for no effect and ±100 for the full control effect; potency is the fitted concentration of half-maximal effect.

Row | SMILES | Potency | activity change, negative = cytotoxicity
1 | CCc1nn(C)c(C(=O)NCc2ccc(C(C)(C)C)cc2)c1Cl | 0.0871 µM (active) | 
2 | ClC1=C(Cl)[C@]2(Cl)[C@@H]3[C@@H](Cl)[C@@H](Cl)C[C@@H]3[C@@]1(Cl)C2(Cl)Cl |  | 10.1% (inactive)
3 | CN(C)CCc1c[nH]c2ccc(O)cc12 |  | -0.233% (inactive)
4 | NC(=O)CCl |  | 7.93% (inactive)
5 | C=COCCCl |  | 11.7% (inactive)
6 | Oc1ccc2ccc3cccc4ccc1c2c34 | 15.5 µM (active) | 
7 | NC(=O)c1ccc(N)nc1 |  | -13.3% (inactive)
8 | CC(O)C#N (stereo not given) |  | 0.742% (inactive)
9 | CCCCCCCCCCCCCCCC[N+](C)(C)C | 10.6 µM (active) and 21.9 µM (active) | 
10 | ClCc1ccc(Cl)cc1Cl |  | -1.65% (inactive)
11 | CCCSP(=O)(OCC)SCCC |  | -5.15% (inactive)
12 | CC(C)CC(C)(c1ccc(O)cc1)c1ccc(O)cc1 | 43.8 µM (active) and inactive | 
13 | CCCCN(CCCC)C(=S)[S-].CCCCN(CCCC)C(=S)[S-].[Zn+2] | 12.3 µM (active) | 
14 | O=C(CCl)C(Cl)Cl | 17.5 µM (active) | 
15 | CN(CCCC(O)c1cccnc1)N=O (stereo not given) |  | -2.86% (inactive)
16 | C=CC(=O)N(C)C |  | 1.52% (inactive)
17 | CCCOCC(=Nc1ccc(Cl)cc1C(F)(F)F)n1ccnc1 | 43.6 µM (active) | 
18 | CC(C)(c1ccc(O)c(-c2ccccc2)c1)c1ccc(O)c(-c2ccccc2)c1 | 21.9 µM (active) | 
19 | CCCCCCCCCCBr |  | -10.1% (inactive)
20 | CCOC(=O)OC1=C(c2cc(C)ccc2C)C(=O)NC12CCC(OC)CC2 (stereo not given) |  | 5.62% (inactive)

Row | SMILES | Potency | activity change, negative = cytotoxicity
21 | Nc1ccc([N+](=O)[O-])cc1Cl |  | -1.42% (inactive)
22 | CCC(C)c1cc([N+](=O)[O-])cc([N+](=O)[O-])c1OC(=O)C=C(C)C (stereo not given) | 49 µM (active) | 
23 | COC[C@H](C)N(C(=O)CCl)c1c(C)csc1C |  | 18.7% (inactive)
24 | CCOP(=S)(OCC)SCS(=O)(=O)C(C)(C)C |  | -11.5% (inactive)
25 | CC(C)[C@H](C(=O)OC(C#N)c1cccc(Oc2ccccc2)c1)c1ccc(OC(F)F)cc1 (stereo not given in full) |  | -25.2% (inactive)
26 | ClC(Cl)=C(c1ccc(Cl)cc1)c1ccc(Cl)cc1 | 56.3 µM (active) | 
27 | C=CC(=O)OCC(COC(=O)C=C)(COC(=O)C=C)COC(=O)C=C | 3.89 µM (active) | 
28 | O=C(Nc1ccc2[nH]ccc2c1)c1cc2cc(F)ccc2n1Cc1cccc(F)c1 |  | -15.3% (inactive)
29 | Cc1cc(C(C)(C)c2cc(C)c(O)c(C)c2)cc(C)c1O | 23.7 µM (active) | 
30 | CCN(CC)c1c([N+](=O)[O-])cc(C(F)(F)F)c(N)c1[N+](=O)[O-] | 12.3 µM (active) | 
31 | C[C@@H](Oc1ccc(Cl)cc1Cl)C(=O)O |  | -7.13% (inactive)
32 | CC(C)(O)c1cnn2c(-c3ccc(F)c(-c4c(F)cccc4C#N)c3)cnc2n1 | 5.49 µM (active) | 
33 | Nc1ccccc1C(=O)OC/C=C/c1ccccc1 | 24.6 µM (active) | 
34 | CCCCCCCCCCCCCN1CC(C)OC(C)C1 (stereo not given) |  | -0.453% (inactive)
35 | C=CCOC(N)=O |  | 2.1% (inactive)
36 | CC(=O)[O-].[Tl+] |  | -20.4% (inactive)
37 | COc1ccc(N)cc1N | 35.8 µM (active) | 
38 | CCCCCCCCCCCCCCC(Br)C(=O)O (stereo not given) |  | -8.45% (inactive)
39 | C[C@]12Cc3nonc3C[C@@H]1CC[C@@H]1[C@@H]2CC[C@@]2(C)[C@H]1CC[C@]2(C)O | 19 µM (active) | 
40 | CCCCCCCCCCCCCCCCCCn1cc[n+](C)c1 | 24.4 µM (active) | 
